According to PubChem BioAssay (NCI):
About 79,000 compounds went through this panel and 15% of them were active in at least one assay; those are over-represented in the sample as a whole. Activity calls are given as the source filed them. Cut-off read from the data, not from the text of the source: active = growth inhibition above about 70%; inactive = the rest.

How the values were obtained:
[1] = NCI Yeast Anticancer Drug Screen. Data for the rad50 strain (AID 155);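 note: 0% = growth of vehicle-only cultures of the same strain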; conditions: S. cerevisiae rad50 strain growth inhibition, stronger effect = higher value
In short: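 Inhibition values express reduced yeast growth in compound-treated cultures relative to vehicle-treated controls.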

[2] = NCI Yeast Anticancer Drug Screen. Data for the mec2-1 strain (AID 157); conditions: S. cerevisiae mec2-1 strain, stronger effect = higher value
In short: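 Using mec2-1 yeast: add compound, measure growth, express inhibition versus vehicle-treated cultures.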

[3] = NCI Yeast Anticancer Drug Screen. Data for the sgs1 mgt1 strain (AID 161);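 note: 0% = growth of cultures given vehicle only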; conditions: S. cerevisiae sgs1 mgt1 strain, stronger effect = higher value
In short: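 This yeast growth screen uses a strain with defined DNA-repair lesions; compound-treated growth is compared with vehicle-treated growth.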

[4] = NCI Yeast Anticancer Drug Screen. Data for the cln2 rad14 strain (AID 165);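 note: 0% = growth equal to vehicle treated cultures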; conditions: S. cerevisiae cln2 rad14 strain, stronger effect = higher value
In short: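 Yeast strain cln2 rad14, bearing defects in cell cycle control and DNA repair, serves as the test system; values reflect growth inhibition compared with vehicle.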

[5] = NCI Yeast Anticancer Drug Screen. Data for the bub3 strain (AID 167); conditions: S. cerevisiae bub3 mutant strain, stronger effect = higher value
In short: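 Steps: expose the mutant yeast strain to compound; grow alongside vehicle-treated cultures; measure growth; express inhibition against the vehicle cultures.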

[6] = NCI Yeast Anticancer Drug Screen. Data for the mlh1 rad18 strain (AID 175); conditions: S. cerevisiae mlh1 rad18 strain growth inhibition, stronger effect = higher value
In short: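 Steps: expose repair-defective yeast to compound; measure growth; express inhibition against vehicle-treated controls.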

[7] = at 5.0 µM (retest, dose inferred, filed as 0.5)
[8] = at 50.0 µM (retest, dose inferred, filed as 5.0)

Measured: growth inhibition

CCNCCNc1cc(O)c2c(c1O)C(=O)c1ccccc1C2=O
inactive: [4]; [7] 30% | [4]; at 50.0 µM 67.8%
active: [1]; [7] 73% | [1]; [8] 98% | [1]; at 50.0 µM 87.2% | [2]; [7] 92% | [2]; [8] 98% | [2]; at 50.0 µM 84.9% | [3]; [7] 78% | [3]; [8] 98% | [3]; at 50.0 µM 83.5% | [4]; [8] 83% | [5]; [7] 96% | [5]; [8] 98% | [5]; at 50.0 µM 78.5% | [6]; [7] 91% | [6]; [8] 98% | [6]; at 50.0 µM 91.7%

O=C(CC(c1ccccc1Cl)C(C(=O)O)c1ccccc1)c1ccccc1 (stereo not given)
inactive: [1]; [7] 4% | [2]; [7] 4% | [3]; [7] 6% | [4]; [7] 6% | [5]; [7] -4% | [5]; [8] 67% | [5]; at 50.0 µM 43.6% | [6]; [7] -1%
active: [1]; [8] 72% | [1]; at 50.0 µM 81% | [2]; [8] 71% | [2]; at 50.0 µM 71.7% | [3]; [8] 72% | [3]; at 50.0 µM 92.5% | [4]; [8] 83% | [4]; at 50.0 µM 91.5% | [6]; [8] 78% | [6]; at 50.0 µM 92.1%

CC(SCc1ccccc1)C(=O)O (stereo not given)
active: [4]; at 50.0 µM 73%
inactive: [1]; [7] -10% | [1]; [8] 10% | [1]; at 50.0 µM -9.25% | [2]; [7] 3% | [2]; [8] 7% | [2]; at 50.0 µM -29.8% | [3]; [7] -6% | [3]; [8] 3% | [3]; at 50.0 µM -35.9% | [4]; [7] 9% | [4]; [8] -1% | [5]; [7] -21% | [5]; [8] -2% | [5]; at 50.0 µM -18.6% | [6]; [7] -2% | [6]; [8] 44% | [6]; at 50.0 µM -44.5%

O=C(Nc1c(Cl)cccc1Cl)OCCOc1ccc(Cl)cc1Cl
active: [1]; [8] 73% | [1]; at 50.0 µM 88.5% | [2]; at 50.0 µM 90.8% | [3]; at 50.0 µM 91.2% | [4]; at 50.0 µM 88.2% | [5]; [8] 71% | [5]; at 50.0 µM 90.7% | [6]; [8] 80% | [6]; at 50.0 µM 90%
inactive: [1]; [7] 44% | [2]; [7] 36% | [2]; [8] 57% | [3]; [7] 47% | [3]; [8] 58% | [4]; [7] 34% | [4]; [8] 61% | [5]; [7] 38% | [6]; [7] 55%

COc1ccc(CN=C(N)N)c2ccccc12
inactive: [1]; [7] 5% | [1]; [8] 7% | [1]; at 50.0 µM -29.9% | [2]; [7] 2% | [2]; [8] 5% | [2]; at 50.0 µM -24.4% | [3]; [7] -6% | [3]; [8] -1% | [3]; at 50.0 µM -15.7% | [4]; [7] 31% | [4]; [8] 31% | [4]; at 50.0 µM -3% | [5]; [7] -22% | [5]; [8] -23% | [5]; at 50.0 µM -32.5% | [6]; [7] 13% | [6]; [8] 10% | [6]; at 50.0 µM -5.45%

O=C(O)C(Br)C(Br)c1ccccc1[N+](=O)[O-] (stereo not given)
active: [1]; [8] 81% | [1]; at 50.0 µM 96.5% | [2]; at 50.0 µM 89% | [3]; [8] 79% | [3]; at 50.0 µM 95% | [4]; [8] 72% | [4]; at 50.0 µM 77.2% | [5]; [8] 79% | [5]; at 50.0 µM 96% | [6]; [8] 85% | [6]; at 50.0 µM 92%
inactive: [1]; [7] 15% | [2]; [7] 8% | [2]; [8] 60% | [3]; [7] 20% | [4]; [7] 21% | [5]; [7] 3% | [6]; [7] 11%

O=C(O)C(O)C(O)C(O)C(O)c1nc2ccccc2s1 (stereo not given)
active: [1]; [8] 98% | [1]; at 50.0 µM 98.6% | [2]; [8] 99% | [2]; at 50.0 µM 98.7% | [3]; [8] 96% | [3]; at 50.0 µM 90.5% | [4]; [8] 95% | [4]; at 50.0 µM 73.7% | [5]; [8] 99% | [5]; at 50.0 µM 99% | [6]; [8] 97% | [6]; at 50.0 µM 99%
inactive: [1]; [7] 13% | [2]; [7] 13% | [3]; [7] 12% | [4]; [7] 1% | [5]; [7] 8% | [6]; [7] 9%

CCc1c(Nc2ccccc2C)[nH]c(N)nc1=S
inactive: [1]; [7] -2% | [1]; [8] -32% | [1]; at 50.0 µM -6.6% | [2]; [7] -2% | [2]; [8] -7% | [2]; at 50.0 µM 5.35% | [3]; [7] -1% | [3]; [8] -7% | [3]; at 50.0 µM 12.4% | [4]; [7] -7% | [4]; [8] -15% | [4]; at 50.0 µM -7% | [5]; [7] -4% | [5]; [8] 8% | [6]; [7] -1% | [6]; [8] -7% | [6]; at 50.0 µM -12.4%
active: [5]; at 50.0 µM 77.2%

CCCCC(CC)(CCC)CCN (stereo not given)
active: [1]; [8] 93% | [6]; [8] 83%
inactive: [1]; [7] 1% | [1]; at 50.0 µM 1.65% | [2]; [7] 1% | [2]; [8] 65% | [2]; at 50.0 µM 1.75% | [3]; [7] 1% | [3]; [8] 30% | [3]; at 50.0 µM 16.6% | [4]; [7] 4% | [4]; [8] 36% | [4]; at 50.0 µM 32% | [5]; [7] -3% | [5]; [8] 67% | [5]; at 50.0 µM -5.95% | [6]; [7] -1% | [6]; at 50.0 µM 31.4%

Clc1ccc(-c2noc(CN3CCCCC3)n2)cc1
active: [4]; at 50.0 µM 73.3% | [5]; at 50.0 µM 71.9%
inactive: [1]; [7] 10% | [1]; [8] 38% | [1]; at 50.0 µM 66% | [2]; [7] 0% | [2]; [8] 24% | [2]; at 50.0 µM 15.2% | [3]; [7] 2% | [3]; [8] 62% | [3]; at 50.0 µM 49.6% | [4]; [7] -7% | [4]; [8] 21% | [5]; [7] -1% | [5]; [8] 25% | [6]; [7] -4% | [6]; [8] 24% | [6]; at 50.0 µM 67.3%
